Among all 390,000 compounds or so, about 17,000 (4.4%) were called active. Not shown: some 8% with an inconclusive outcome. Only a selection was taken, and actives are over-represented in it overall. A number with no mark means an inactive call. The call rests on the fitted dose curve; in most records, active means well fitted inhibition curve with a large enough effect; inconclusive means small, poorly fitted or top-dose-only effect; inactive means no such curve, though single readings can be large or run the other way.
On the % scale 0 is the no-effect control and ±100 the full control effect; potency means the concentration at half of the fitted maximal effect.

Lysine-specific demethylase 4A (Homo sapiens), sequence (O75164 whole entry, looked up, the tested form may be a part): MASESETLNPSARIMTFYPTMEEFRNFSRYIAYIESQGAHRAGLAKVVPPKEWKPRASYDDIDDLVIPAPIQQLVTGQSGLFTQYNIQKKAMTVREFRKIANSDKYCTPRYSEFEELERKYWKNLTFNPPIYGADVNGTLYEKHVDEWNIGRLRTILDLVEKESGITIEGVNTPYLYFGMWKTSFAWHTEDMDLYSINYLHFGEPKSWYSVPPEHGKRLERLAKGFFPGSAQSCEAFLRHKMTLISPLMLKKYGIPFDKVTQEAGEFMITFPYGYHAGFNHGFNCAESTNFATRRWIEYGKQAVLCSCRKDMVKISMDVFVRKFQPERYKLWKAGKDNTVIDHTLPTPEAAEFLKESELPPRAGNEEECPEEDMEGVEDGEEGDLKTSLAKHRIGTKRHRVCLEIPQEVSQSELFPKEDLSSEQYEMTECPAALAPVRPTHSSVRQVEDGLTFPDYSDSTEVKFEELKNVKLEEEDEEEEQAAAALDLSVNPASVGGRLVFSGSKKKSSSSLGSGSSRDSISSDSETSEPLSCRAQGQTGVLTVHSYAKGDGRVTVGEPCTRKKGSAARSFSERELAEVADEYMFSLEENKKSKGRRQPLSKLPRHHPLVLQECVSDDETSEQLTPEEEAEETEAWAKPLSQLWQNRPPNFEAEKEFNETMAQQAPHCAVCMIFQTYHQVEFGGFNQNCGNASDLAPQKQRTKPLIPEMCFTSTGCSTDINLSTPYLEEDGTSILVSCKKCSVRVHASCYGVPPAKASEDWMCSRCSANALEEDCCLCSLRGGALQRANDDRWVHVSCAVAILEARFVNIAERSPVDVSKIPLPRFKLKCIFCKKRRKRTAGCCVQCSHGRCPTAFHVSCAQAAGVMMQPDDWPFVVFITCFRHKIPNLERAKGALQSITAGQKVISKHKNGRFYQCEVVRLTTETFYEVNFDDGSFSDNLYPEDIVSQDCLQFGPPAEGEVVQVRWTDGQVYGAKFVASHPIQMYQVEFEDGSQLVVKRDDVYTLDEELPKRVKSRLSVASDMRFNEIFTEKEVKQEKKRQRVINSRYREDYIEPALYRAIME

This experiment addresses Lysine-specific demethylase 4A (Homo sapiens) (UniProt O75164). In words: qHTS Assay for Inhibitors of JMJD2A-Tudor Domain. Further: nearly all actives have a fitted effect of over 50% in size. The following applies: AlphaScreen JMJD2A-Tudor / H3K4me3 peptide binding; series mostly up to 114 µM; activity change, negative = inhibition: at the top concentration.
`Cc1ccc(-c2nnc(SCC(=O)NCc3ccccc3)nc2-c2ccc(C)cc2)cc1`: the “activity change, negative = inhibition” value was -35.5%.

As to `Cc1ccc2nc(/C(C#N)=C/c3ccccc3F)[nH]c2c1`, the “activity change, negative = inhibition” value was -15.7%. Still for that read-out and setting: in the case of `COc1ccc(OC)c(CCNC(=O)CCCn2c(=O)c3cccn3c3cccnc32)c1` it was -6.23%; in that of `CCc1c(Nc2ccccc2C)nc(N)[nH]c1=O`, -16.6%; in that of `CCc1nc2c(cnn2-c2ccc(C)cc2)c(=O)n1-c1ccc(C)cc1`, -8%. The same measure, in the same setting: the same measure for `COCCNc1ncnc2c1c(-c1ccccc1)cn2-c1ccc(C)c(Cl)c1`: -28.7%.

With `CC1CCCN(CCOCCOc2ccccc2-c2ccccc2)C1` (stereo not given), the Potency is 20 µM (active). In the case of `O=C(CN1CCSCC1)N/N=C/c1ccc(F)cc1F`, the Potency was 10 µM (active). Still for that read-out and setting: in the case of `COc1ccc(C2=NC(c3ccncc3)=Nc3ccc(Br)cc3N2)cc1` it was 44.7 µM (active). Turning to `Cc1cccc(N2CCN(C(=O)c3cc4c(=O)oc5ccccc5c4s3)CC2C)c1` (stereo not given), the “activity change, negative = inhibition” value was -25.3%. `O=C(Nc1ccc(F)cc1F)c1ccc2c(=O)n3c(nc2c1)CCCCC3`: the “activity change, negative = inhibition” value was -4.44%. The same measure, in the same setting: the same measure for `CCOc1ccc(C(=O)N2CCN(CCc3ccccn3)CC2)cc1`: -17.5%. The same measure, in the same setting: in the case of `Cc1c(CNC2CCCCC2)c(C(=O)O)c(C)n1Cc1cccc(Cl)c1` it was -17.4%; in that of `CCCN(CCC)CCCNC(=O)Cn1ncc2c3ccccc3n(Cc3ccccc3)c2c1=O`, -10.4%. As to `COc1ccc(CNC(=O)C2CCCC2)cc1`, the “activity change, negative = inhibition” value is -10.1%. Turning to `CCOc1ccccc1N1CCN(C(=O)c2ccc3[nH]c(C)c(C)c3c2)CC1`, the Potency is 56.2 µM (active).

Take `COc1ccc(NC(=O)[C@H](NC(=O)[C@@H]2Cc3ccccc3CN2)c2ccccc2)cc1`: the “activity change, negative = inhibition” value is -9.09%. The same measure, in the same setting: the same measure for `O=C(Nc1ccc2nc(SCCOc3ccccc3Cl)sc2c1)c1ccco1`: -7.62%; for `COC(=O)c1ccc(NC(=O)CSc2n[nH]c(-c3ccccc3)n2)cc1`: -0.974%. Take `COc1ccc(-c2nc3sc(CCNC(=O)C(C)(C)C)c(C)n3n2)cc1`: the “activity change, negative = inhibition” value is -14%.

On to `CCOC(=O)c1ccc(NC(=O)CSc2nc3c([nH]c4ccccc43)c(=O)n2C)cc1`, for which the “activity change, negative = inhibition” value is 2.9%. Take `COc1cccc(CNC(=O)C2CCN(S(=O)(=O)c3ccc4c(ccn4C)c3)CC2)c1`: the “activity change, negative = inhibition” value was -20.1%. Regarding `O=C(c1ccc(Cl)cc1)c1ccc(OCC(O)CN2CCCCC2)cc1` (stereo not given), the “activity change, negative = inhibition” value was -4.4%. Same read-out and setting: in the case of `C=CCc1ccccc1OCC(O)CN1CCN(CCO)CC1` (stereo not given) it was -2.49%; in that of `COC(=O)Cc1cc(=O)oc2c(C)c(O)ccc12`, -6.41%.

`CCOC(=O)C1(C)NC(c2ccco2)C2C(=O)N(c3ccccc3)C(=O)C21` (stereo not given): the “activity change, negative = inhibition” value was -18.4%. On to `CCCN(CCC)CCCNC(=O)Cn1cc2c(n1)-c1c(oc(C(=O)N3CCCC3)c1C)CC2`, for which the “activity change, negative = inhibition” value was -15.8%.

Consider `O=C(O)c1cscn1`, for which the Potency is 4.47 µM (active). With `Cc1ccc(N2C(=O)CC(Nc3cccc4ccccc34)C2=O)cc1` (stereo not given), the “activity change, negative = inhibition” value was -16.5%. Same read-out and setting: the same measure for `CCOc1ccccc1N(C)C(=O)c1cc2c(s1)-c1ccccc1OC2`: 5.82%; for `CCOC(=O)c1cc2c(=O)n3ccccc3nc2n(CC2CCCO2)c1=NC(=O)c1ccccc1Br` (stereo not given): 5.12%. Still for that read-out and setting: the same measure for `COc1ccc(CN2CCc3nc(Nc4ccccc4)ncc3C2)c(OC)c1OC`: -21.5%. In the case of `COc1ccc(Cc2nnc(N/N=C/c3ccccc3O)[nH]c2=O)cc1OC`, the Potency is 28.2 µM (active). With `COc1cccc(-c2cc(C(=O)Nc3ccc(C)cc3)[nH]n2)c1`, the “activity change, negative = inhibition” value is -15.5%. Still for that read-out and setting: in the case of `COc1ccccc1-c1noc(-c2ccc(NCc3ccccc3)c([N+](=O)[O-])c2)n1` it was -24.2%. Still for that read-out and setting: the same measure for `O=S(=O)(Nc1ccc2nc(-c3cccc(Cl)c3)oc2c1)c1ccccc1`: -16.6%; for `COc1ccc(C)cc1N(C)C(=O)c1c(C)oc2ncnc(N3CCOCC3)c12`: -14.6%. For the molecule `O=C(Cc1ccccc1)N/N=C/c1ccc(Cl)cc1Cl`, the “activity change, negative = inhibition” value was -6.47%. As for `Cc1ccc(-c2cn3cc(C)ccc3n2)cc1`, the “activity change, negative = inhibition” value was 1.5%. Same read-out and setting: in the case of `Cc1c(Br)c([N+](=O)[O-])nn1CC(=O)N1CCN(Cc2ccccc2)CC1` it was -4.12%.

In the case of `O=C(OCC#CCSc1nnc(-c2ccco2)o1)c1ccc(F)cc1`, the “activity change, negative = inhibition” value is 23.8%. On the same count and under the same terms, in the case of `CC(C)CC(=O)NC(=S)NNC(=O)c1cccc([N+](=O)[O-])c1` it was -17.9%. As for `Cc1cc(C)c2oc(C(=O)Nc3c(C(=O)Nc4ccccc4)oc4ccccc34)cc(=O)c2c1`, the “activity change, negative = inhibition” value is -6.25%. In the case of `NNc1nc2c(Cl)cccc2s1`, the Potency is 63.1 µM (active). Consider `COc1cc(/C=N/Nc2ccc(C)cc2)cc(Br)c1O`, for which the Potency is 50.1 µM (active). With `O=C1c2ccccc2C(=O)c2c1cccc2N1CCN(Cc2ccccc2)CC1`, the Potency is 14.1 µM (active). With `CC(C)n1c(-c2ccncc2)n[nH]c1=S`, the Potency is 22.4 µM (active). Same read-out and setting: the same measure for `Cc1cc(C(=O)N/N=C/c2cc([N+](=O)[O-])cc(C)c2O)n[nH]1`: 44.7 µM (active). For `COc1cccc(NC(=O)CSc2cc(=O)n(C)c3ccc(Cl)cc23)c1`, the “activity change, negative = inhibition” value is -9.09%. Turning to `CCOc1ccccc1C(=O)Nc1ccc2c(c1)N(C)C(=O)c1ccccc1S2`, the “activity change, negative = inhibition” value is -15%. On the same count and under the same terms, the same measure for `COc1ccc(C(F)(F)F)cc1NC(=O)c1sc2nc(-c3cccs3)ccc2c1N`: -4.5%; for `CC(=O)Nc1cccc(NC(=O)CSc2nccn2Cc2ccc3c(c2)OCO3)c1`: -21%. On the same count and under the same terms, in the case of `COc1ccc(C2c3c(oc4ccccc4c3=O)C(=O)N2Cc2ccc3c(c2)OCO3)cc1` (stereo not given) it was -3.78%; in that of `Cc1nn2c(=O)cc(COC(=O)c3cccc(NC(=O)COc4ccccc4Cl)c3)nc2s1`, -21.9%.

`Cc1ccc(-c2n[nH]c(=S)n2/N=C/c2cc3c(cc2[N+](=O)[O-])OCO3)cc1`: the Potency is 10 µM (active). Take `Cc1ccc(S(=O)(=O)N2CCCC(C(=O)N3CCN(C)CC3)C2)cc1` (stereo not given): the Potency is 2.82 µM (active).

Regarding `Cc1ccc(CN2CCC(CNC(=O)c3cnn(-c4ccc(C)cc4)c3C3CCN(C(=O)OC(C)(C)C)CC3)CC2)cc1`, the “activity change, negative = inhibition” value was -28.8%. Still for that read-out and setting: the same measure for `COc1ccccc1C(=O)N/C(=C/c1ccc2c(c1)OCO2)C(=O)Nc1cccc(C(=O)O)c1`: -8.7%. For the molecule `Cc1ccc(NC(=O)c2ccc(CSc3ncnc4nc[nH]c34)cc2)c(C)c1`, the “activity change, negative = inhibition” value was -6.81%.

In the case of `Cc1ccc(NC(=O)Cn2c(=O)n(-c3ccccc3)c(=O)c3c4c(sc32)CCCC4)cc1`, the “activity change, negative = inhibition” value is -2.39%.

As to `CC(C)CC(=O)N1CCC(O)(CS(=O)(=O)Cc2ccccc2)CC1`, the “activity change, negative = inhibition” value was -11.5%. For the molecule `c1ccc(CSc2nnc(-c3ccco3)c(-c3ccco3)n2)cc1`, the Potency is 17.8 µM (active). Turning to `CCOC(=O)C(Sc1ncc(C#N)c(N)n1)C(C)C` (stereo not given), the Potency is 44.7 µM (active). With `Cc1[nH]c2ccccc2c1C(c1ccccc1)c1cccs1` (stereo not given), the “activity change, negative = inhibition” value was -2.63%. On the same count and under the same terms, the same measure for `COc1ccc(C2C(C#N)=C(N)Oc3cc(N)ccc32)cc1OC` (stereo not given): -20.1%.

The values above are taken from PubChem BioAssay AID504339 (National Center for Advancing Translational Sciences (NCATS), 2011).
